{"source": "PubChem BioAssay AID493240", "about": "(Broad Institute, 2011)", "note": "The whole screen tested about 1,300 compounds, of which about 270 (21%) were called active. The rule behind the calls is not given here. Not all results are given here. Entries with a potency or affinity are not part of this list."}
{"test": "cytotoxicity in parental SK-MEL-5 melanoma cells – cell-based, CellTiter-Glo, cherry-picked, set 3, orthogonal assay for MITF inhibitor project, dose response (AID 493240)", "conditions": "SK-MEL-5 viability, ATP luminescence (CellTiter-Glo), 24 h; series mostly up to 35 µM"}
{"smiles": "Cc1cc(C(=O)CSc2nnc3ccccn23)c(C)n1-c1ccccc1", "outcome": "inactive"}
{"smiles": "O=C(Nc1cnc2ccccn2c1=O)c1ccc(F)cc1", "outcome": "inactive"}
{"smiles": "Cc1ccc(NCC(=O)N/N=C\\c2ccc([N+](=O)[O-])o2)cc1", "outcome": "inactive"}
{"smiles": "Cc1ccc(NC(=O)CCC(=O)N/N=C/c2ccc([N+](=O)[O-])o2)cc1C", "outcome": "inactive"}
{"smiles": "CC1(C(=O)N/N=C/c2ccc([N+](=O)[O-])o2)CC1(Br)Br", "note": "(configuration not stated)", "outcome": "inactive"}
{"smiles": "O=C(Cc1ccc2c(c1)OCO2)NN=Cc1ccc([N+](=O)[O-])o1", "outcome": "inactive"}
{"smiles": "CCCCn1c(=O)[nH]c(=O)c2c1nc(Cn1ncc(Cl)c(Cl)c1=O)n2CCC", "outcome": "inactive"}
{"smiles": "O=c1c(Cl)c(Cl)cnn1-c1ccccc1", "outcome": "inactive"}
{"smiles": "CC(=O)OCCCNc1cc(Sc2ccc(Cl)cc2)c2nonc2c1[N+](=O)[O-]", "outcome": "inactive"}
{"smiles": "Cc1ccccc1OCc1nc2c3cnn(C)c3ncn2n1", "outcome": "inactive"}
{"smiles": "c1cnc(SCCOc2ccc3c(c2)CCC3)nc1", "outcome": "inactive"}
{"smiles": "CCn1nccc1C(=O)Nc1ccc(C)c(C)c1", "outcome": "inactive"}
{"smiles": "Cc1ccc(NC(=O)c2cnc3ccccc3n2)cc1C", "outcome": "inactive"}
{"smiles": "ClC1(Cl)CC1CSc1nnc(-c2ccncc2)o1", "note": "(configuration not stated)", "outcome": "inactive"}
{"smiles": "O=C(Nc1ccc2nc3n(c(=O)c2c1)CCCCC3)c1cc([N+](=O)[O-])ccc1F", "outcome": "inactive"}
{"smiles": "CC1CCN(CC2C(=O)O[C@@H]3C[C@@]4(C)CCC[C@H](C)C4=C[C@H]23)CC(C)(C)C1", "note": "(some centres not stated)", "outcome": "inactive"}
{"smiles": "COc1cc(C(=O)N/N=C(\\c2ccccc2)c2ccccn2)cc(OC)c1OC", "outcome": "inactive"}
{"smiles": "O=C(NCc1ccc2c(c1)OCO2)c1cc(=O)[nH]c2ccccc12", "outcome": "inactive"}
{"smiles": "COc1ccc(N(Cc2cc(=O)[nH]c3ccccc23)C(=O)CCl)cc1", "outcome": "inactive"}
{"smiles": "CCC(=O)OCCNc1cc(Sc2nccn2C)c2nonc2c1[N+](=O)[O-]", "outcome": "inactive"}
{"smiles": "O=C1c2ccccc2C(=O)N1CCSc1ccccc1", "outcome": "inactive"}
{"smiles": "CN(c1ccc2nc3ccccc3c(=O)n2n1)C1CCCCC1", "outcome": "inactive"}
{"smiles": "O=C(CCl)Nc1cn(-c2ccccc2)nc1-c1ccccc1", "outcome": "inactive"}
{"smiles": "Cc1ccc(NC(=O)c2cc(-c3cccs3)on2)cc1", "outcome": "inactive"}
{"smiles": "Cc1ccc2oc(C(Cl)(Cl)Cl)cc(=O)c2c1", "outcome": "inactive"}
{"smiles": "O=C(CCl)N1c2ccccc2CCc2ccccc21", "outcome": "inactive"}
{"smiles": "Cc1ccc(NC(=O)/C=C/c2ccc([N+](=O)[O-])s2)c(C)c1", "outcome": "inactive"}
{"smiles": "CCCOc1ccc(C(=O)C(CN2CCCC2)c2ccccc2)cc1", "note": "(configuration not stated)", "outcome": "inactive"}
{"smiles": "CCSC1(SCC)N=C(N)C2(C#N)C(c3ccc(F)cc3)C12C#N", "note": "(configuration not stated)", "outcome": "inactive"}
{"smiles": "O=C(CCCc1ccccc1)Nc1cccc(C(=O)O)c1", "outcome": "inactive"}
{"smiles": "O=C(CSCc1c(F)cccc1F)Nc1ccccc1", "outcome": "inactive"}
{"smiles": "CSc1nc(N)n2nc(-c3ccc(Cl)cc3)cc2n1", "outcome": "inactive"}
{"smiles": "N#C/C(=C\\C=C\\c1ccccc1[N+](=O)[O-])C(=O)NC1CCCCC1", "outcome": "inactive"}
{"smiles": "CN(C)c1nc(-c2ccccn2)nnc1-c1ccccc1", "outcome": "inactive"}
{"smiles": "CCOc1cc(/C=C\\[N+](=O)[O-])ccc1OCC(=O)N1CCOCC1", "outcome": "inactive"}
{"smiles": "CS(=O)(=O)c1ccc2nc(NC(=O)c3ccccc3Br)sc2c1", "outcome": "inactive"}
{"smiles": "COc1ccc(-n2ncc3c(N4CCCCC4)ncnc32)cc1", "outcome": "inactive"}
{"smiles": "CN(C)c1cc[n+](CC(=O)c2ccc(-c3ccccc3)cc2)cc1", "outcome": "inactive"}
{"smiles": "COc1cccc(NC(=O)c2cnn(-c3ccccc3)c2C)c1", "outcome": "inactive"}
{"smiles": "CN1CCN(CCCOc2ccc(-c3ccccc3)cc2)CC1", "outcome": "inactive"}
{"smiles": "O=C(CCl)N1N=C(c2ccco2)CC1c1cccs1", "note": "(configuration not stated)", "outcome": "inactive"}
{"smiles": "CC(C)(C)OC(=O)N1CCN(C(=O)c2nc[nH]c2C(=O)N2CCN(c3ccccc3)CC2)CC1", "outcome": "inactive"}
{"smiles": "COCC(C)Nc1ncnc2c1cnn2-c1ccc(Cl)cc1", "note": "(configuration not stated)", "outcome": "inactive"}
{"smiles": "CC1CCCC(C)N1CCCNC(=O)c1cc2c(s1)-c1ccccc1OC2", "note": "(configuration not stated)", "outcome": "inactive"}
{"smiles": "C=CCn1c(C)cc(C(=O)CN2C(=O)c3ccccc3S2(=O)=O)c1C", "outcome": "inactive"}
{"smiles": "N#C/C(=C\\c1c[nH]c2ccccc12)C(=O)NC1CC1", "outcome": "inactive"}
{"smiles": "COc1cccc(N2CCN(C(=O)c3ccc(CS(=O)c4ccccc4Cl)o3)CC2)c1", "note": "(configuration not stated)", "outcome": "inactive"}
{"smiles": "C=C1C(=O)C2=CC1CCC(=O)C1(C)CCC(OC(C)=O)C(C)(C)C1CC2O", "note": "(configuration not stated)", "outcome": "inactive"}
{"smiles": "O=C(CCCc1ccccc1)N1CCN(C2CCCCC2)CC1", "outcome": "inactive"}
{"smiles": "NC(=O)c1ccccc1NC(=O)/C=C/c1cccc(Cl)c1", "outcome": "inactive"}
{"smiles": "CC(C)C(=O)Nc1ccc2nn(-c3ccc(F)cc3)nc2c1", "outcome": "inactive"}
{"smiles": "Cc1cc(/C(N)=N/OC(=O)c2ccc(Cl)cc2)no1", "outcome": "inactive"}
{"smiles": "COc1ccccc1OCCN1CSC(=S)N(C)C1", "outcome": "inactive"}
{"smiles": "CC(=O)CSc1ccc(-c2nc3cc(C)c(C)cc3[nH]2)cn1", "outcome": "inactive"}
{"smiles": "Cc1[nH]n(-c2ccccc2)c(=O)c1N=Nc1cccc(C(=O)O)c1", "outcome": "inactive"}
{"smiles": "CCOc1ccc(/C=C2\\SC(=S)N(CCC(=O)O)C2=O)cc1", "outcome": "inactive"}
{"smiles": "CC(=O)c1cccc(NC(=O)/C=C/c2ccc([N+](=O)[O-])s2)c1", "outcome": "inactive"}
{"smiles": "COc1ccccc1-c1nc(-c2ccc(C)nc2OC)no1", "outcome": "inactive"}
{"smiles": "COc1ccccc1-c1nnc(-c2ccc(C)cc2)o1", "outcome": "inactive"}
{"smiles": "O=C(O)c1ccc(N/N=C/c2ccc(OC(=O)c3cccc(Cl)c3)cc2)cc1", "outcome": "inactive"}
{"smiles": "CC(C)C(=O)N1CCN(c2ccc(NC(=O)c3ccc([N+](=O)[O-])o3)cc2Cl)CC1", "outcome": "inactive"}
{"smiles": "O=C(Nc1ccccc1N1CCOCC1)c1ccc([N+](=O)[O-])o1", "outcome": "inactive"}
{"smiles": "CCC(=O)N1CCN(c2ccc(Cl)cc2NC(=O)c2ccc([N+](=O)[O-])o2)CC1", "outcome": "inactive"}
{"smiles": "CN1CCN(c2ccc(NC(=O)c3ccc([N+](=O)[O-])o3)cc2Cl)CC1", "outcome": "inactive"}
{"smiles": "CCCC(=O)N1CCN(c2ccc(NC(=O)c3ccc([N+](=O)[O-])o3)cc2Cl)CC1", "outcome": "inactive"}
{"smiles": "Cc1cccc(NC(=O)c2ccc([N+](=O)[O-])o2)c1C", "outcome": "inactive"}
{"smiles": "CCn1c(=O)c([N+](=O)[O-])c(Cl)c2ccccc21", "outcome": "inactive"}
{"smiles": "CC(=O)N/C(N)=N/c1nc(=O)c2ccccc2s1", "outcome": "inactive"}
{"smiles": "COc1ccc(C(=O)/C=C(\\C)Nc2ccc3c(c2)OCO3)cc1", "outcome": "inactive"}
{"smiles": "Clc1nccnc1N/N=C/c1ccc(Br)cc1", "outcome": "inactive"}
{"smiles": "COc1cc(/C=C/C(=O)N2CCC=CC2=O)cc(OC)c1OC", "outcome": "inactive"}
{"smiles": "CC(=O)Nc1cccc(-c2nnc(-c3ccccc3)o2)c1", "outcome": "inactive"}
{"smiles": "Cc1ccc(C(=O)Nc2cnc3ccccc3c2)cc1", "outcome": "inactive"}
{"smiles": "O=C(O)CSCC(=O)Nc1ccc(C2CCCCC2)cc1", "outcome": "inactive"}
{"smiles": "O=C(CCl)Nc1cccc(Oc2ccccc2)c1", "outcome": "inactive"}
{"smiles": "Cc1c(C#N)c(NC(=O)CCl)n(Cc2ccccc2)c1C", "outcome": "inactive"}
{"smiles": "CCOc1cc(NC(=O)CCl)c(OCC)cc1NC(=O)CCl", "outcome": "inactive"}
